“And” between values parts separate entries of the source, which are not always exact repeats. Identical values can stand only once. The campaign covered roughly 16,000 compounds. About 4,000 (25%) were called active. About 26% were inconclusive and are not listed. A selection follows. Values without a mark were called inactive. Calls come from the whole dose curve; as a rule, active = well fitted curve in the direction sought with a large enough effect; inconclusive = small, poorly fitted or top-dose-only effect, or effect the other way; inactive = no such curve, though single readings can be large or run the other way.
% is set by controls: 0 for no effect and ±100 for the full control effect.

Cytochrome P450 2C9 (Homo sapiens), sequence (P11712 whole entry, looked up): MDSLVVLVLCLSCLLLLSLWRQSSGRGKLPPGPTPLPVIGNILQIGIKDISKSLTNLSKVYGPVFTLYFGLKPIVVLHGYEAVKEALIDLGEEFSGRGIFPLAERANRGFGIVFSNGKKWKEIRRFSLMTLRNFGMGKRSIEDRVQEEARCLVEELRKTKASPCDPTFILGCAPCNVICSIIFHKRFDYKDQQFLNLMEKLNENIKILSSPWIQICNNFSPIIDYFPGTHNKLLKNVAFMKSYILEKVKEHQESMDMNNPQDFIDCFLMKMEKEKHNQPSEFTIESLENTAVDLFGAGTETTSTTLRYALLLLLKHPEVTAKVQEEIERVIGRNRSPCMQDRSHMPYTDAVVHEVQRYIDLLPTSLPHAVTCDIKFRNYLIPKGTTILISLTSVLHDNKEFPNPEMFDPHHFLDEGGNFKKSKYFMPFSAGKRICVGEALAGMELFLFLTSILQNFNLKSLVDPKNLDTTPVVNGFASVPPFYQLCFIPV

This test has as its target Cytochrome P450 2C9 (Homo sapiens) (UniProt P11712). The test can be described thus: Cytochrome panel assay with activity outcomes. The settings on record: recombinant CYP, pro-luciferin dealkylation, luminescence, p450-cyp2c9; series mostly up to 57.1 µM.
For orientation: AC50 means the midpoint of the concentration-response curve, whichever way the signal moves. As to `O=C(c1ccc(CN2CCc3ccccc3C2)cc1)N1CCc2ccccc2C1`, the AC50 result was “inactive”.

As to `COc1cccc([C@H](O)Cn2cc(-c3cccc(CON=C(C)C)c3)nn2)c1`, the activity, negative = inhibition was -2.7% [at 11.4 µM].

For the compound `O=C(O)c1ccccc1OP(=O)(O)O`, the activity, negative = inhibition is 4.63% [at 25.6 µM].

Take `COc1cccc(Sc2cc(N3CCOCC3)nc(-c3ccccc3)n2)c1`: the AC50 is 10 µM (active).

Regarding `O=C(c1cccc(F)c1)N1CCC2(CCN(Cc3ccccc3)CC2)CC1`, the AC50 entry was “inactive”.

For the compound `COc1ccc(CCN2C(=NC(=O)CCC(=O)O)SC3CS(=O)(=O)CC32)cc1` (stereo unspecified), the AC50 entry was “inactive”.

Consider `COc1ccc(-c2oc3ccccc3c(=O)c2OC(=O)c2ccc(C)cc2)cc1`, for which the AC50 was 1.26 µM (active).

With `CCOc1cc(/C=N/n2cnnc2)c(Br)cc1O`, the AC50 was 10 µM (active).

With `Cc1cc(NC(=O)c2ccc(S(=O)(=O)Nc3ccccc3)cc2)no1`, the AC50 is 2.24 µM (active).

Take `Cc1ccc(SCC(=O)NNC(=O)C2CCCCC2)cc1`: the AC50 result is “inactive”.

For `CCCCC[C@H](CC(=O)NO)C(=O)N[C@@H](C(=O)N1CCC[C@H]1CO)C(C)C`, the AC50 result is “inactive”.

On to `O=C(c1csnn1)N1CCC2(CC1)CN(c1cccc(-c3ccccc3)c1)C2`, for which the AC50 result was “inactive”.

On to `CN(C)CC(CN(C)C)c1ccccn1`, for which the activity, negative = inhibition is -2.56% [at 11.4 µM].

As to `CN(c1ccccc1)c1nc(-n2ccnc2)nc(-n2ccnc2)n1`, the AC50 was 0.282 µM (active).

Turning to `CS(=O)(=O)Nc1c(O)ccc2c1CCC[C@H]2C1=NCCN1`, the AC50 result is “inactive”.

Take `CNc1ccnc(-c2ccccc2C(F)(F)F)n1`: the activity, negative = inhibition is 1.23% [at 2.29 µM].

Turning to `COc1ccccc1CNCCCCCCNCCCCCCCCNCCCCCCNCc1ccccc1OC`, the AC50 result was “inactive”.

As to `O=S(=O)(c1ccccc1)N1CCC2(CCCN(Cc3nccs3)C2)CC1`, the AC50 entry is “inactive”.

As for `O=C(CSCc1ccccc1Cl)NN1C(=O)c2ccccc2C1=O`, the AC50 was 3.98 µM (active).

In the case of `COc1ccc2[nH]cc(CCNc3ncncc3-c3ccccc3CN(C)C)c2c1`, the activity, negative = inhibition is 4.66% [at 2.29 µM].

On to `C=CCOc1ccc(CNC(C)(C)CO)cc1OC`, for which the AC50 result was “inactive”.

On to `Nc1nc2c(c(=O)[nH]1)CN(c1ccc(S(N)(=O)=O)cc1)CN2`, for which the activity, negative = inhibition was 7.1% [at 11.4 µM].

With `N#Cc1ccccc1-c1ccc2ncnc(N3CCNCC3)c2c1`, the activity, negative = inhibition was 26.5% [at 2.29 µM].

Regarding `C=CC(=O)NC(NC(=O)C=C)c1ccc(Br)cc1`, the AC50 entry was “inactive”.

As to `CC[C@H](CN(C)C)C(=O)c1ccco1`, the activity, negative = inhibition is 0.0002% [at 11.4 µM].

Take `O=C(CN(C(=O)CSc1nc2ccccc2o1)c1cccc(F)c1)NC1CCCCC1`: the AC50 was 2.24 µM (active).

With `CCCCSCc1nc2nc(Cl)c(Cl)nc2[nH]1`, the AC50 is 0.501 µM (active).

In the case of `CN(C)Cc1ccccc1-c1cncnc1NCc1cccs1`, the activity, negative = inhibition was -10.6% [at 2.29 µM].

`O=C(C[C@@H]1C=Cc2ccccc2N1C(=O)c1ccccc1)c1ccccc1`: the AC50 is 2.51 µM (active).

For `Cn1ncc2c(NCCc3ccccc3)nc(Cl)nc21`, the activity, negative = inhibition is -22.7% [at 11.4 µM].

For the compound `CCN1CCc2nc(N)oc2CC1`, the AC50 result is “inactive”.

Regarding `CN(C)c1ncc2ncc(=O)n(Cc3ccc(F)cc3)c2n1`, the AC50 was 10 µM (active).

With `COc1ccccc1-c1nc(NCc2ccccc2)c2ccccc2n1`, the activity, negative = inhibition was 16.9% [at 2.29 µM].

Turning to `c1nc(NC2CC2)c2cc(-c3ccoc3)ccc2n1`, the activity, negative = inhibition was -5.58% [at 2.29 µM].

On to `CN1CCN(CC(=O)N2c3ccccc3C(=O)Nc3cccnc32)CC1`, for which the AC50 result was “inactive”.

In the case of `Cc1ccc2nc(/C(C#N)=C\c3ccc(OC(=O)c4cccs4)cc3)[nH]c2c1`, the AC50 is 2 µM (active).

For `CCOC(=O)c1c(NC(=O)CSc2nnnn2C)sc(C)c1C`, the AC50 was 22.4 µM (active).

Consider `O=C1CCCCC(=O)c2ccccc2N1`, for which the AC50 result was “inactive”.

For `CC(=O)N1c2ccc(S(=O)(=O)CCC(=O)O)cc2CC1C` (stereo unspecified), the AC50 result is “inactive”.

As to `Cc1ccc(S(=O)(=O)N(CC(=O)N2CCN(c3ccc(F)cc3)CC2)C2CCCCC2)cc1`, the AC50 was 3.55 µM (active).

For `COc1ccc(-n2c(=O)c(-c3cccs3)nc3cnc(N4CCN(C)CC4)nc32)cc1`, the AC50 result was “inactive”.

Consider `c1cn(-c2ccnc(-c3ccc4c(c3)OCO4)n2)cn1`, for which the activity, negative = inhibition was 4.3% [at 2.29 µM].

`Cc1cc(C)c(S(=O)(=O)N2CCCCC2)c(C)c1N(C)S(=O)(=O)c1ccccc1`: the AC50 is 2 µM (active).

With `CCNC(=S)NNC(=O)c1cc(CC(C)C)nc2ccccc12`, the AC50 is 2.82 µM (active).

Consider `CN1CCN(c2ccncc2S(=O)(=O)N2CCN(C)CC2)CC1`, for which the activity, negative = inhibition was 14.6% [at 11.4 µM].

`CCN(C(=S)Nc1ccccc1F)C1CCCCC1`: the AC50 result is “inactive”.

Regarding `CO[C@@H]1COC(=O)C/C=C\[C@H](C)[C@@H](NS(=O)(=O)c2ccc(C)cc2)COC(=O)C/C=C\[C@@H]1C`, the activity, negative = inhibition is -12.8% [at 11.4 µM] and 11% [at 11.4 µM].

Consider `C[N+](C)(C)CCOC(N)=O`, for which the AC50 entry was “inactive”.

Regarding `COCCN(C(=O)Nc1ccc(OC)cc1OC)C1CCN(C(C)=O)CC1`, the AC50 entry is “inactive”.

For `CC(C)NNC(=O)c1ccncc1`, the AC50 entry is “inactive”.

With `COc1ccc(-c2cc(C(F)(F)F)n3nc(C(=O)N4CCCCC4)cc3n2)cc1`, the AC50 was 25.1 µM (active).

Regarding `CN1CCN(c2ncc3ncc(=O)n(Cc4cccs4)c3n2)CC1`, the AC50 result is “inactive”.

As to `CCOC(=O)C1=C(O)/C(=C\c2ccc(OC)c(OC)c2)N=C1C`, the AC50 entry was “inactive”.

Consider `N#Cc1cccc(-c2cc(NCc3cccnc3)ncn2)c1`, for which the activity, negative = inhibition is -26.2% [at 2.29 µM].

`Nc1cc(C(=O)O)[nH]c(=O)n1`: the activity, negative = inhibition was 7.9% [at 11.4 µM].

Turning to `O=C1C2=C(Nc3cc([N+](=O)[O-])ccc3N2)O[C@@H]1c1c[nH]c2ccc(COc3ccccc3)cc12`, the activity, negative = inhibition was -16.4% [at 11.4 µM].

With `COC(=O)[C@@H]1[C@@H]2C[C@H]3c4[nH]c5cc(OC)ccc5c4CCN3C[C@@H]2C[C@H](OC(=O)c2cc(OC)c(OC)c(OC)c2)[C@H]1OC`, the AC50 entry is “inactive”.

In the case of `COc1ccccc1OC[C@H](O)COC(N)=O`, the AC50 result was “inactive”.

Turning to `COc1ccc(/C=N/NC(=O)c2cccc([N+](=O)[O-])c2)cc1OS(=O)(=O)c1ccc(C)cc1`, the concentration at half-maximal activity (AC50) is 0.891 µM (active).

As for `CC[C@H]1C(=O)OC[C@H]1Cc1cncn1C`, the AC50 entry was “inactive”.

For the compound `N[C@H](C(=O)O)[C@H](O)C(=O)O`, the AC50 entry is “inactive”.

For the compound `CN(C)CC(O)COc1cccc(OCC(O)CN(C)C)c1` (stereo unspecified), the AC50 entry was “inactive”.

As to `COc1cccc(Cn2c(=O)c(-c3cccc(C#N)c3)nc3cnc(N4CCN(C)CC4)nc32)c1`, the AC50 result is “inactive”.

In the case of `CC(C)NC(=O)c1ccc2c(=O)n(Cc3ccco3)c(=S)[nH]c2c1`, the AC50 result is “inactive”.

In the case of `COc1cc(N)c(Cl)cc1C(=O)CCC1CCN(CCNS(C)(=O)=O)CC1`, the AC50 was 0.251 µM (active).

Take `O=C(NCCCN1CCN(C2CCCCC2)CC1)Nc1ccccc1C(F)(F)F`: the AC50 entry was “inactive”.

Take `CCOC(=O)CCN1C(=O)[C@H]2[C@@H]3[C@H](O)[C@H](O)CC(=O)[C@H]3CC[C@H]2C1=O`: the activity, negative = inhibition was 14.8% [at 11.4 µM] and 4.05% [at 11.4 µM].

Turning to `C/C(=N\OC(=O)c1ccccc1F)c1nccs1`, the AC50 result is “inactive”.

`O=C(Nc1ccnc(-c2cccnc2)n1)c1ccccc1Cl`: the AC50 was 15.8 µM (active).

`N#Cc1ccccc1Sc1ccccc1N`: the AC50 was 5.01 µM (active).

With `CO[C@H]1COC(=O)C/C=C\[C@@H](C)COC(=O)[C@@H](CCSC)NC(=O)C/C=C\[C@@H]1C`, the activity, negative = inhibition was -2.93% [at 11.4 µM] and 12.5% [at 11.4 µM].

As to `CC(/C=C1\N=C(SCc2ccccc2Cl)SC1=O)=C\c1ccccc1`, the AC50 is 1.58 µM (active).

With `CN(C(=O)c1cnc(N2CCN(c3ncccn3)CC2)c2ccccc12)c1ccc(Cl)cc1`, the AC50 is 5.01 µM (active).

Consider `C[N+](C)(C)/N=C\c1ccc(O)c(O)c1`, for which the activity, negative = inhibition is -5.12% [at 11.4 µM].

For the compound `O=S(=O)(c1ccc(Cl)s1)N1CCc2ccccc2C1`, the AC50 is 28.2 µM (active).

In the case of `Cc1cccc(NC(=O)Cn2c(=O)oc3ccccc32)c1`, the AC50 result was “inactive”.

`CC1(C)CC(=O)C2=C(C1)Nc1cc3c(cc1C2c1ccc(F)cc1)OCO3` (stereo unspecified): the AC50 is 4.47 µM (active).

`N#Cc1sc2nc(-c3cccs3)cc(-c3ccc(Cl)cc3)c2c1N`: the AC50 is 4.47 µM (active).

In the case of `COc1ccccc1CNC(=O)C/C(C)=N/NC(=O)Cc1ccccc1`, the AC50 result is “inactive”.

For `Cc1ccc(OCc2ccc(C(=O)Nc3nccs3)o2)cc1C`, the AC50 is 10 µM (active).

With `Cc1cc(NC(=O)C2=C(O)c3ccccc3S(=O)(=O)N2C)no1`, the AC50 entry was “inactive”.

For the compound `CC12c3ccccc3C(c3ccccc31)C1C(=O)N(Cc3cccnc3)C(=O)C12` (stereo unspecified), the AC50 is 11.2 µM (active).

Consider `O=S(=O)(c1ccc(F)cc1)N1CC2CCCN2c2ccc(C(F)(F)F)cc21` (stereo unspecified), for which the AC50 was 10 µM (active).

`Cc1sc2nc(C3CC3)nc(SCC(=O)N3CC(=O)Nc4ccccc43)c2c1C`: the AC50 is 1 µM (active).

As for `Nc1nc(Cl)cc(N2CCOCC2)n1`, the AC50 entry was “inactive”.

Take `CC[N+](C)(C)c1cccc(O)c1`: the activity, negative = inhibition is -2.67% [at 25.6 µM].

These data come from PubChem BioAssay AID1851 (National Center for Advancing Translational Sciences (NCATS), 2009).
